Source: the supplement of paper PMC7380943
± gives the standard deviation of the averaged measurements.

Key:
[1] = test system: CLZ3 (HCA2 human fibroblast dual HR-NHEJ reporter); experiment: NHEJ repair efficiency (GFP+ cells) relative to control (log10 fold); higher = more non-homologous end joining; conditions: 5 µM; doxycycline 0.5 ug/mL
[2] = test system: CLZ3 (HCA2 human fibroblast dual HR-NHEJ reporter); experiment: HR repair efficiency (tdTomato+ cells) relative to control (log10 fold); higher = more homologous recombination; conditions: 5 µM; doxycycline 0.5 ug/mL
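Wherever HR repair efficiency (tdTomato+ cells) relative to control is given: compound given one day before doxycycline, which switches on I-SceI endonuclease expression to create double-strand breaks within the integrated reporter.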
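Wherever NHEJ repair efficiency (GFP+ cells) relative to control is given: compound given one day ahead of doxycycline, which switches on I-SceI endonuclease to cut the chromosomally integrated reporter and create DSBs.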

Row | Structure (SMILES) | NHEJ repair efficiency (log10) [1] | HR repair efficiency (log10) [2]
1 | O=c1ccc2ccc3occc3c2o1 [Isopsoralen] | -0.0427 | -0.0598
2 | CCN1C[C@]2(COC)[C@H](O)C[C@H](OC)[C@@]34[C@@H]5C[C@@]6(O)[C@H](OC(=O)c7ccccc7)[C@@H]5[C@@](O)([C@@H]([C@H](OC)[C@H]23)[C@@H]14)[C@@H](O)[C@@H]6OC [Benzoylaconine] | -0.0909 | 0.0403
3 | COc1c(C)c(O)cc2[o+]c(-c3ccccc3)ccc12.[O-][Cl+3]([O-])([O-])[O-] [Dracorhodin perochlorate] | 0.134 | 0.0436
4 | O=C/C=C/c1ccccc1 [Cinnamaldehyde] | 0.0683 | -0.0835
5 | COC[C@@]12CC[C@H](OC)[C@]34C(C([C@H](OC)[C@H]13)[C@]1(OC(C)=O)[C@H]3[C@@H](OC(=O)c5ccccc5)[C@](O)(C[C@H]34)[C@@H](OC)[C@@H]1O)N(C)C2 [Hypaconitine] | 0.0511 | 0.0965
6 | CCN1C[C@]2(COC)CC[C@H](O)[C@]34C1[C@@](O)([C@@H](OC)[C@H]23)[C@@]1(O)C[C@H](OC)[C@H]2C[C@@H]4[C@@H]1[C@H]2OC [Delsoline] | -0.0325 | 0.0487
7 | CC(C)=CCOc1c2occc2cc2ccc(=O)oc12 [Imperatorin] | 0.0993 ± 0.22 | 0.135 ± 0.28
8 | O=C1C[C@@H]2OCC=C3CN4CC[C@]56c7ccccc7N1[C@H]5[C@H]2[C@H]3C[C@H]46 [Strychnine] | 0.104 | -0.0183
9 | c1cc2c(cc1[C@H]1OC[C@H]3[C@@H]1CO[C@@H]3c1ccc3c(c1)OCO3)OCO2 [Sesamin] | 0.0857 | 0.185
